# Hits are enriched below; roughly 6.9% of the tested compounds scored in any of these assays.
# Vif-APOBEC3F blk: blocks the Vif interaction with APOBEC3F; HeLa A3F-eYFP + Vif (tagged APOBEC3F with the HIV-1 protein that degrades it), YFP fluorescence increase; 390,000 compounds, 0.2% hits; Potency, µM (top dose mostly 46.1 µM), without a hit: top-dose activity, negative = active; also: potency is read from the fitted curve at half-maximal effect; % of control where 0% means no effect; nearly all actives have a fitted effect of over 65% in size
#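 HeLa cells stably expressing A3F-eYFP plus Vif, plated and incubated overnight at 37 deg C, then exposed to compounds overnight at 37 deg C. Blocked degradation read as raised yellow fluorescence (Ex 488/Em 500-530).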
# SW480 rereplic: induces DNA re-replication in SW480 colon adenocarcinoma cells; SW480 DNA re-replication, Hoechst DNA content imaging, 48 h; Potency, µM (titrated, usually from 46.1 µM), for inactives: top-dose re-replication activation, usual class: activators; 340,000 compounds, 1.8% hits; AID 624297; also: potency is read from the fitted curve at half-maximal effect; % of control where 0% means no effect; nearly all actives have a fitted effect of over 55% in size
#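 Image-based DNA-content assay: after two days of treatment, nuclei were labelled with the DNA dye Hoechst and imaged, and hits were compounds raising the count of nuclei showing high fluorescence intensity.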
# Vif-APOBEC3G blk: Vif-A3G binding inhibition. HeLa A3G-eYFP + Vif (tagged APOBEC3G with the HIV-1 protein that degrades it), YFP fluorescence, overnight. Potency, µM (top dose mostly 46.1 µM), without a hit: at the top dose activity, negative = active, most hits filed as inhibitors. 410,000 compounds, 0.076% hits; also: potency is read from the fitted curve at half-maximal effect; % is scaled to controls: 0 for no effect and ±100 for the full control effect; nearly all actives have a fitted effect of over 60% in size
# Target sequence (Q9HC16 whole entry, looked up): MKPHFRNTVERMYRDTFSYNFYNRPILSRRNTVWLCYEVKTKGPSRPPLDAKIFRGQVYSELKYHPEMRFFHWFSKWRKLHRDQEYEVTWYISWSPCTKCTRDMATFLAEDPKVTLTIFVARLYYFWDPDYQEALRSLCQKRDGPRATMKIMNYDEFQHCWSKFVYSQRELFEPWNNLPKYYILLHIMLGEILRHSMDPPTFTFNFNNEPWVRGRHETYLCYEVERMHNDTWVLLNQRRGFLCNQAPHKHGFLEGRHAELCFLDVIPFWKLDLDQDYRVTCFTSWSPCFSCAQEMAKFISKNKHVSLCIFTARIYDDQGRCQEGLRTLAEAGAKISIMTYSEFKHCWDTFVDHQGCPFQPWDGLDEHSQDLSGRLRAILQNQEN
#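 Read-out is eYFP fluorescence (Ex 488/Em 500-530) from Vif-expressing HeLa A3G-eYFP cells; more signal means A3G escaped Vif-mediated degradation. Cells plated overnight, compound pinned in, incubated overnight at 37 deg C.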
# MCF10A rerep: DNA re-replication induction in MCF 10a cells. Potency, µM (top dose mostly 46.1 µM), inactives show at the top dose activity, positive = re-replication, usual class: activators. MCF 10A DNA re-replication, Hoechst nuclear intensity, 48 h. 350,000 compounds, 2.9% hits. AID 624296; also: potency is read from the fitted curve at half-maximal effect; % of control where 0% means no effect; nearly all actives have a fitted effect of over 50% in size
# Giardia killer: Giardia lamblia killing. Giardia lamblia trophozoite viability. activity change, % at 7.66 µM, hits read low. 340,000 compounds, 0.15% hits. AID 540267; in the data active = activity change below about -80%; inconclusive = between about -30% and that limit;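 also: parasites exposed to compound for two days anaerobically before the ATP read; % is scaled to controls: 0 for no effect and ±100 for the full control effect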
#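 Media and compound were dispensed first, then trophozoites at 100 cells/well; plates sat 48 hrs at 37 deg C without oxygen before ATP luminescence reagent was added and read after 15-30 min at room temperature.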
# IL-1B inflam inh: inhibitors of inflammasome signaling (IL-1 beta secretion); THP-1 LPS/ATP IL-1B secretion, AlphaLISA, 16 h; stronger effect = lower value; activity change, % at 57.5 µM; 360,000 compounds, 4.7% hits; AID 743279; in the data active = activity change below about -50%; inconclusive = mostly about -30% to -49%; also: % is scaled to controls: 0 for no effect and ±100 for the full control effect
#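 Secreted IL-1B measured by AlphaLISA bead assay after 16 h compound exposure of THP-1 cells; compounds (final up to 57.5 uM) added 1 h before LPS (250 ng/mL) and ATP (1.25 mM) stimulation; lower signal means less secretion.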
# * marks the source's active call; other numbers are inactive results; ? = inconclusive; . = no result given. Unless noted, calls follow the shape of the dose curve; as a rule, active = well fitted curve in the direction sought with a large enough effect; inconclusive = small, poorly fitted or top-dose-only effect, or another doubt; inactive = no such curve, though single readings can be large; an effect the other way counts as inactive or inconclusive.
SMILES,Vif-APOBEC3F blk,SW480 rereplic,Vif-APOBEC3G blk,MCF10A rerep,Giardia killer,IL-1B inflam inh
COc1ccc(-c2cn(-c3ccc(Br)cc3)c3[n+]2CCS3)cc1,-9%,-3%,3%,4%,-10,-76*
COc1ccc(C(=O)C2CCN(C(=S)Nc3ccc(F)cc3)CC2)cc1,9%,?,1%,10%,-1,-63*
CCCCc1ccc(NC(=O)CSc2nc(=O)n(CCN(CC)CC)c3c2CCC3)cc1,-6%,?,0%,30%,-7,-80*
O=C(CSc1nnc(-c2ccccc2F)o1)N1CCCC1,-5%,?,-5%,-2%,5,-12
Cc1cc(O)ccc1Nc1nc(-c2cccnc2)cs1,11%,24%,-10%,9%,0,-1
NNC(=O)c1cc2cc3ccccc3nc2s1,?,6%,-4%,12µM*,0,-3
CCN1C(=O)c2cccc3c(NS(=O)(=O)c4ccc(NC(C)=O)cc4)ccc1c23,-8%,1%,-14%,?,13,36
CSCCC(NS(=O)(=O)c1cccs1)C(=O)Nc1ccc(C)c(Cl)c1 (centres undefined),0%,.,-2%,.,.,.
O=C(Nc1cccc(NC(=O)c2ccc(-c3cccc(Br)c3)o2)c1)c1ccco1,-7%,?,2%,21%,0,-59*
OC(c1cc(-c2cccc(Cl)c2)nc2ccccc12)C1CCCCN1 (centres undefined),0%,?,?,?,2,-101*
CCOC(=O)c1c(C)c(C(=O)N2CCN(c3ccccc3)CC2)c(C)n1C,-1%,4%,-2%,-2%,8,-69*
COC(=O)C1=C(C)N(Cc2ccccc2)C(=NCCc2cccnc2)N[C@H]1c1ccccc1,-4%,12%,6%,-33%,27,-58*
CCCCCCCCNC(=O)/C(C#N)=C/c1ccc(SC)cc1,-8%,2.1µM*,-1%,-14%,10,2
Cc1nc([N+](=O)[O-])c(Br)n1CC(=O)c1ccc(F)cc1,-2%,?,?,21µM*,4,-97*
N#Cc1c(SC(C(=O)O)c2ccccc2)nc2c(c1-c1cccs1)CCCC2 (centres undefined),5%,8%,-10%,-12%,-11,-5
O=C(O)CCCCCN1C(=O)/C(=C/c2cn(-c3ccccc3)nc2-c2cccs2)SC1=S,?,?,-1%,26%,24,-21
O=C(NNc1ccc([N+](=O)[O-])cc1)c1ccccc1Cl,-1%,4%,0%,2%,1,-1
CCCCN(CC)Cc1ccc(CNC(=O)Nc2ccc(OCC)cc2)o1,-2%,-1%,-4%,?,-15,-7
O=C(c1ccc(F)cc1)N1CCN(c2cc(N3CCCCC3)c(F)cc2[N+](=O)[O-])CC1,-4%,13%,-3%,30%,7,-83*
COc1ccc(CN2C(=O)[C@H]3Cc4c([nH]c5ccccc45)C(C)(C)N3C2=O)cc1,4%,-4%,2%,9.2µM*,15,.
CCOC(=O)c1c(NC(=O)CSc2nnnn2-c2ccc(OC)cc2)sc(C)c1C,-6%,1%,0%,0%,8,-59*
CC(/C=N/NC(=O)c1nnn(-c2nonc2N)c1CN1CCCCC1)=C\c1ccccc1,-24%,?,0%,7.3µM*,5,-7
CC[n+]1ccc(/C=C2\Sc3ccccc3N2CCCS(=O)(=O)[O-])c2ccccc21,3.5µM*,-4%,?,1%,-7,58
Cc1nn(-c2ccccn2)c(C)c1Oc1ccccc1O,-10%,14%,?,?,-4,33
COC(=O)CSc1nc2c(c(-c3ccco3)c1C#N)CCCC2,-4%,0%,-2%,?,9,11
CCCC(=O)N1CCN(Cc2nc3cc([N+](=O)[O-])ccc3n2C)CC1,7%,7.3µM*,-1%,6%,8,17
CC[n+]1ccc(/C=C/c2c[nH]c3ccccc23)cc1,7.1µM*,?,5µM*,?,11,0
